Pf Dd2 growth = P. falciparum Dd2 growth inhibitors, primary screen, SYBR Green fluorescence, single dose replicates; 72 h; hits give low values; AID 1159554, 2015; 94,000 compounds, 2.3% hits; activity change, % at 10 µM; in the data active means activity change below about -80%; inconclusive means no clear call, values can overlap the other calls
C diff HTS = C. difficile growth inhibitors, primary screen, HTS; growth activity, negative = inhibition, % at 16 µg/mL (by protocol); Clostridium difficile clinical isolate growth, OD600, 24 h; hits give low values; AID 1259249, 2017; 86,000 compounds, 0.25% hits;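 active means mean growth activity at or below -80% and every replicate also at or below -80%; inconclusive means mean at or below -80% but some replicate above -80%; inactive means mean growth activity above -80%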
T cruzi growth-1 = T. cruzi intracellular proliferation inhibitors, primary screen, cell-based, beta-gal Tulahuen parasites, NIH3T3 host, luminescence | T. cruzi beta-gal in NIH3T3, GalScreen luminescence, 90 h | inhibition, % at 8.34 µM | 77,000 compounds, 5.9% hits;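 active means mean inhibition above about 93%, with at least 55% of replicates each passing it, limit read from the data, passing the limit was not always enough; inconclusive means only one of those two conditions holds; inactive means neither condition holds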
T cruzi growth-2 = T. cruzi intracellular proliferation inhibitors, confirmation, cell-based, NIH3T3 host, beta-gal parasite, luminescence, cherry-pick; shares compounds with T cruzi growth-1; T. cruzi beta-gal in NIH3T3, GalScreen luminescence, 90 h; inhibition, % at 8.35 µM; 5,600 compounds, 72% hits; AID 651739, 2012;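 active means mean replicate inhibition above about 95% and at least 55% of replicates individually reaching it, limit read from the data; inconclusive means only one of the two criteria is met; inactive means neither criterion is met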
T cruzi growth-3 = inhibitors of intracellular T. cruzi replication, confirmation, NIH3T3 host cells, beta-gal parasites, cherry-pick, set 2; shares compounds with T cruzi growth-1; T. cruzi beta-gal in NIH3T3, GalScreen luminescence, 90 h; inhibition, % at 2.09 µM; 5,600 compounds, 21% hits; AID 651740, 2012;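 active means mean inhibition above about 95%, with at least 55% of replicates also reaching it, limit read from the data; inconclusive means meets just one of the two conditions; inactive means meets neither condition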
3T3 cytotox = cytotoxicity in mouse NIH/3T3 fibroblasts, confirmation, cytotoxicity control for T. cruzi proliferation inhibitor project, cell-based, cherry-pick, single point | shares compounds with T cruzi growth-1 | cytotoxicity (signal decrease), % at 8.35 µM | AID 651742, 2012 | 5,600 compounds, 14% hits | NIH/3T3 viability, CellTiter-Glo ATP luminescence, 90 h;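 active means mean signal decrease across replicates above about 35% based on untreated-well scatter, with enough replicates individually passing, limit read from the data; inconclusive means no rule stated though some were filed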
NIH3T3 tox 2 = NIH/3T3 fibroblast cytotoxicity, confirmation, cytotoxicity control, cell-based, cherry-pick, single point, set 2; shares compounds with T cruzi growth-1; inhibition, % at 24.9 µM; AID 651744, 2012; NIH/3T3 viability, CellTiter-Glo ATP luminescence, 90 h; 5,600 compounds, 56% hits;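 active means mean loss of cell viability signal at or above a set limit, and enough replicates individually reaching it; inconclusive means meets only the mean limit or only the replicate share; inactive means meets neither condition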
A number is an active result; – = inactive; ? = inconclusive; · = not tested or not shown; + = active, no number; ! = not active in a repeat. The list is not random: actives were taken first. Their share in the collection is about 6.8%.

SMILES	Pf Dd2 growth	C diff HTS	T cruzi growth-1	T cruzi growth-2	T cruzi growth-3	3T3 cytotox	NIH3T3 tox 2
C[C@H]1CN([C@@H](C)CO)C(=O)c2cc(NS(=O)(=O)c3ccc(Cl)cc3)ccc2O[C@H]1CN(C)Cc1ccc(-c2ccccc2)cc1	–	–	–	·	·	·	·
CO[C@H]1CN(C)C(=O)c2ccc(NC(=O)NC(C)C)cc2OC[C@H](C)N(C(=O)NC(C)C)C[C@H]1C	–	–	–	·	·	·	·
COc1ccc(S(=O)(=O)Nc2ccc3c(c2)C(=O)N([C@H](C)CO)C[C@@H](C)[C@H](CN(C)C(=O)Nc2ccc(C(F)(F)F)cc2)OCCCC[C@@H](C)O3)cc1	–	–	–	·	·	·	·
COc1ccc(NC(=O)N(C)C[C@@H]2Oc3c(NC(=O)CCCCCC(=O)Nc4ccccc4N)cccc3C(=O)N([C@@H](C)CO)C[C@H]2C)cc1	–	–	·	·	·	·	·
O=S(=O)(Cc1ccccc1)N1CCCCN2[C@@H](CO)[C@@H](c3ccc(-c4cncnc4)cc3)[C@@H]2C1	–	–	–	·	·	·	·
OC[C@H]1[C@H](c2ccc(Br)cc2)[C@@H]2CN(Cc3cncnc3)CCCCN12	–	–	109.7	96.9	–	–	–
O=S(=O)(Cc1ccccc1)N1CCCCN2[C@H](C1)[C@H](c1ccc(-c3cccnc3)cc1)[C@@H]2CO	–	–	98	–	–	–	–
C[C@H](CO)N1C[C@H](C)[C@@H](CN(C)C(=O)c2ccccc2)OCc2ccccc2-c2c(n(C)c3ccccc23)C1=O	–	·	–	·	·	·	·
CO[C@H]1CN(C)C(=O)c2cc(NS(C)(=O)=O)ccc2OC[C@@H](C)N(C(=O)NC(C)C)C[C@H]1C	–	–	–	·	·	·	·
COc1cccc(CNC(=O)C[C@@H]2C=C[C@H](NC(=O)C3CC3)[C@@H](CO)O2)c1	–	–	·	·	·	·	·
Cc1ccc(S(=O)(=O)N(C)C[C@@H]2OCCCC[C@@H](C)Oc3ccc(NS(=O)(=O)c4ccc(Cl)cc4)cc3C(=O)N([C@@H](C)CO)C[C@@H]2C)cc1	–	–	110.4	99.6	113.1	–	45.5
COc1cccc(C#Cc2ccc3c(c2)O[C@H](CN(C)C)[C@H](C)CN([C@@H](C)CO)S3(=O)=O)c1	–	–	–	·	·	·	·
COc1ccc(S(=O)(=O)N2CCCCN3[C@H](CO)[C@@H](c4ccc(C5=CCCC5)cc4)[C@@H]3C2)cc1	–	–	–	·	·	·	·
CNC[C@H]1Oc2cc(C#Cc3ccncc3)ccc2S(=O)(=O)N([C@H](C)CO)C[C@H]1C	–	–	·	·	·	·	·
C[C@@H]1CCCCO[C@@H](CN(C)Cc2ccc(C(F)(F)F)cc2)[C@@H](C)CN([C@H](C)CO)C(=O)c2cc(NC(=O)CCCN(C)C)ccc2O1	–	–	–	·	·	·	·
COCC#Cc1ccc2c(c1)O[C@@H](CN(C)Cc1ccc3c(c1)OCO3)[C@H](C)CN([C@@H](C)CO)S2(=O)=O	–	–	·	·	·	·	·
COCC1=C([C@H](O)c2ccccc2)[C@H](CO)n2c(=O)n(-c3ccccc3)c(=O)n2C1	·	–	·	·	·	·	·
Cc1noc(C)c1NC(=O)N(C)C[C@H]1Oc2c(NS(=O)(=O)c3c(C)noc3C)cccc2C(=O)N([C@H](C)CO)C[C@H]1C	–	–	104	–	–	–	–
O=C(C[C@@H]1C[C@H]2c3cc(NC(=O)C4CCC4)ccc3O[C@H]2[C@H](CO)O1)NCc1ccncc1	–	–	–	·	·	·	·
COCC(=O)N1[C@@H](C#N)[C@H](c2ccc(C#Cc3ccccc3F)cc2)[C@@H]1CO	–	–	101	103	–	–	–
Cc1cccc(-c2ccc([C@H]3[C@H]4CN(S(=O)(=O)c5ccccc5C)CCCCN4[C@H]3CO)cc2)c1	–	–	103	106	–	–	38
CO[C@@H]1CN(C)C(=O)c2ccc(NC(=O)c3ccno3)cc2OC[C@@H](C)N(S(C)(=O)=O)C[C@H]1C	–	–	·	·	·	·	·
C[C@@H]1CN([C@H](C)CO)C(=O)c2cc(NS(=O)(=O)c3cccs3)ccc2O[C@H]1CN(C)S(=O)(=O)c1cccs1	–	·	–	·	·	·	·
O=C(C[C@@H]1CC[C@H]2[C@@H](COC[C@H](O)CN2S(=O)(=O)c2ccccc2F)O1)NCc1ccccc1F	–	–	–	·	·	·	·
COc1ccccc1C#Cc1ccc([C@@H]2[C@H]3CN(C(=O)C4CCC4)CCCCN3[C@H]2CO)cc1	–	–	97	102	–	56	105
SMILES	Pf Dd2 growth	C diff HTS	T cruzi growth-1	T cruzi growth-2	T cruzi growth-3	3T3 cytotox	NIH3T3 tox 2
C[C@@H]1CCCCO[C@@H](CN(C)C(=O)Nc2ccc(C(F)(F)F)cc2)[C@H](C)CN([C@H](C)CO)C(=O)c2cc(NS(=O)(=O)c3ccc(Cl)cc3)ccc2O1	–	–	?	–	118	–	–
COc1ccc(S(=O)(=O)N[C@H]2C=C[C@H](CC(=O)N3CCC(Cc4ccccc4)CC3)O[C@H]2CO)cc1	–	–	–	·	·	·	·
C[C@@H]1CCCCO[C@H](CN(C)Cc2ccc(C(F)(F)F)cc2)[C@H](C)CN([C@H](C)CO)C(=O)c2cc(NC(=O)Nc3ccccc3)ccc2O1	–	–	?	96	120	–	–
C[C@@H]1CN([C@H](C)CO)S(=O)(=O)c2ccc(Br)cc2O[C@H]1CN(C)S(=O)(=O)c1ccc(F)cc1	–	–	96.6	113.3	–	–	61.2
Cc1noc(C)c1S(=O)(=O)Nc1ccc2c(c1)C(=O)N([C@H](C)CO)C[C@H](C)[C@@H](CN(C)Cc1ccc3c(c1)OCO3)OCCCC[C@H](C)O2	–	–	–	·	·	·	·
CN1[C@@H]2c3ccc(-c4cncnc4)c(=O)n3C[C@@H]2[C@@H](CO)[C@@H]1C(=O)NC1Cc2ccccc2C1	·	–	+	–	–	–	–
COc1ccc(CN(C)C[C@H]2OCCCC[C@@H](C)Oc3ccc(NS(=O)(=O)c4ccc(Cl)cc4)cc3C(=O)N([C@@H](C)CO)C[C@@H]2C)cc1	–	–	–	·	·	·	·
COc1ccc(C#Cc2ccc3c(c2)[C@H]2[C@H](CCN2C(=O)CN2CCOCC2)[C@H](CO)N3C)cc1	–	–	98.6	110.6	–	–	26.8
